From the supplement of paper PMC13380429

Legend:
[1] = tested on: Vero E6 infected with SARS-CoV-2; assay: morphology score (similarity to uninfected cells); higher = more like uninfected cells; conditions: 24 h
[2] = tested on: Vero E6 infected with SARS-CoV-2; assay: SARS-CoV-2 infection rate relative to infected DMSO; higher = more infection, active = 60 or less; conditions: 24 h
[3] = tested on: Vero E6 infected with SARS-CoV-2; assay: inhibition of SARS-CoV-2 cytopathic effect; higher = more antiviral protection, active = above 15; conditions: 48 h

SMILES	morphology score [1]	SARS-CoV-2 infection rate [2]	inhibition of SARS-CoV-2 cytopathic effect ([3]; 1 nM)	inhibition of SARS-CoV-2 cytopathic effect ([3]; 8.33 nM)	inhibition of SARS-CoV-2 cytopathic effect ([3]; 100 nM)	inhibition of SARS-CoV-2 cytopathic effect ([3]; 833.33 nM)	inhibition of SARS-CoV-2 cytopathic effect ([3]; 10000 nM)
CC1(C)CC[C@]2(C(=O)O)CC[C@]3(C)[C@H](C(=O)C=C4[C@@]5(C)C=C(C#N)C(=O)C(C)(C)[C@@H]5CC[C@]43C)[C@@H]2C1 [bardoxolone] (0.833333 µM)	0.164	104% (inactive)	–	–	–	–	–
Nc1sc2c(c1C(=O)c1ccc(Cl)cc1)CCCC2	–	–	-0.5% (inactive)	3.31% (inactive)	0.38% (inactive)	–	–
Cc1cc(CC(=O)O)n(C)c1C(=O)c1ccc(Cl)cc1 [zomepirac]	–	–	-4.55% (inactive)	-6.14% (inactive)	-5.66% (inactive)	-0.27% (inactive)	-0.22% (inactive)
Cc1ccccc1C(c1ccccc1C)N1C2CCC1CC(O)(c1ccccc1)C2 (configuration not stated) (10 µM)	0.307	85% (inactive)	–	–	–	–	–
Oc1ccc(-c2c(-c3ccccc3)nn3c(C(F)(F)F)cc(C(F)(F)F)nc23)cc1	–	–	0.08% (inactive)	0.21% (inactive)	-0.05% (inactive)	-1.7% (inactive)	11.9% (inactive)
Cn1nccc1Nc1nccc(-c2ccn([C@H](CO)c3ccc(Cl)c(F)c3)c(=O)c2)n1	–	–	0.72% (inactive)	0.13% (inactive)	-0.395% (inactive)	-5.82% (inactive)	-9.29% (inactive)
CCCCC(=O)N(Cc1ccc(-c2ccccc2-c2nnn[nH]2)cc1)[C@H](C(=O)O)C(C)C [valsartan] (10 µM)	0.00713	98.5% (inactive)	–	–	–	–	–
CC(=O)OC[C@H]1O[C@@](COC(C)=O)(O[C@H]2O[C@H](COC(C)=O)[C@@H](OC(C)=O)[C@H](OC(C)=O)[C@H]2OC(C)=O)[C@@H](OC(C)=O)[C@@H]1OC(C)=O [sucrose-octaacetate]	–	–	0.66% (inactive)	1.07% (inactive)	-1.24% (inactive)	-0.47% (inactive)	-0.86% (inactive)
CCC(=O)O[C@]1(C(=O)COC(C)=O)CC[C@H]2[C@@H]3C[C@H](C)C4=CC(=O)C=C[C@]4(C)[C@H]3[C@@H](O)C[C@@]21C [methylprednisolone-aceponate]	–	–	1.61% (inactive)	1% (inactive)	0.19% (inactive)	3.54% (inactive)	2.69% (inactive)
CCC(=O)O[C@]1(C(=O)CCl)[C@@H](C)C[C@H]2[C@@H]3C[C@H](F)C4=CC(=O)C=C[C@]4(C)[C@@]3(F)[C@@H](O)C[C@@]21C [halobetasol-propionate]	–	–	-3.17% (inactive)	-1.89% (inactive)	-2.65% (inactive)	1.32% (inactive)	4.68% (inactive)
CCC[C@@H]1CC2=CC(=O)CC[C@]2(C)[C@H]2CC[C@@]3(C)[C@@H](CC[C@@]3(O)CCC(=O)O)[C@H]12	–	–	1.5% (inactive)	15.1% (active)	3.45% (inactive)	-4.91% (inactive)	1.68% (inactive)
COc1ccc(Cl)c(Nc2ncnc3cc(OCC4CCN(C)CC4)c(OC)cc23)c1 (10 µM)	-0.108	114% (inactive)	–	–	–	–	–
O=C(O)c1cccc(-c2noc(-c3ccccc3F)n2)c1 [ataluren]	–	–	-0.23% (inactive)	0.96% (inactive)	0.68% (inactive)	2.99% (inactive)	2.92% (inactive)
CC(C)(C)NCC(O)COc1ccc(NC(=O)NC2CCCCC2)cc1 (configuration not stated) [talinolol]	–	–	0.2% (inactive)	-2.2% (inactive)	-0.81% (inactive)	0.83% (inactive)	0.7% (inactive)
O=C1[C@H]2CCCC[C@H]2C(=O)N1CCCCN1CCN(c2nsc3ccccc23)CC1 [perospirone] (10 µM)	0.0481	115% (inactive)	–	–	–	–	–
C[C@H](CCC(=O)NCCS(=O)(=O)O)[C@H]1CC[C@H]2[C@@H]3[C@@H](O)C[C@@H]4C[C@H](O)CC[C@]4(C)[C@H]3CC[C@]12C [ursodeoxycholyltaurine] (10 µM)	0.0842	102% (inactive)	–	–	–	–	–
O=C(Nc1c(Cl)cncc1Cl)c1ccc(OC(F)F)c(OCC2CC2)c1 [roflumilast]	–	–	-0.45% (inactive)	1.68% (inactive)	0.72% (inactive)	-0.19% (inactive)	0.85% (inactive)
C[C@@H](O)[C@@H]1NC(=O)[C@H](CCCCN)NC(=O)[C@@H](Cc2c[nH]c3ccccc23)NC(=O)[C@H](Cc2ccccc2)NC(=O)[C@@H](NC(=O)[C@H](N)Cc2ccccc2)CSSC[C@@H](C(=O)N[C@H](CO)[C@@H](C)O)NC1=O [octreotide] (10 µM)	0.0589	102% (inactive)	–	–	–	–	–
